20 compounds from PubChem BioAssay (NCATS) can be followed below.

The source made the active and inactive calls. Calls come from the whole dose curve; as a rule, active = well fitted curve in the direction sought with a large enough effect; inconclusive = small, poorly fitted or top-dose-only effect, or effect the other way, or another doubt; inactive = no such curve, though single readings can be large or run the other way. Residues, ends and D or L forms follow the SMILES beside them. *: point of attachment. Cbz = O=C(OCc1ccccc1)*

The assay can be described thus: qHTS for inhibitors of adenylyl cyclases using a fission yeast platform: a pilot screen against the NCATS LOPAC library (AID 1347410). The settings on record: S. pombe CHP2027, fbp1-GFP fluorescence, 18 h, yeast expressing mammalian AC9 and human GNAS; series mostly up to 57.5 µM. The method, boiled down:
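Inhibition of GNAS-stimulated AC9 activity in S. pombe was inferred from derepression of a PKA-repressed fbp1-GFP reporter, measured as cytometric fluorescence after 18 h at 30C with compounds at up to 57 µM.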
As to `Cc1ccc2c(c1)C(N1CCN(C)CC1)=Nc1cccnc1N2`, the outcome was inactive.
As to `NS(=O)(=O)c1cccc2c1c([N+](=O)[O-])cc1nc(O)c(O)nc12`, the call was inactive.
Consider `CC(/C=C/c1cccc(Oc2ccc(F)cc2)c1)N(O)C(N)=O` (stereo not given), for which the compound was called inactive.
The value for `NC(C(=O)N[C@@H]1C(=O)N2C(C(=O)O)=C(Cl)CS[C@H]12)c1ccccc1` (stereo not given in full) was “inactive”.
The value for `O=C1C2C=CC=CC2=NC(=S)N1CCN1CCC(=C(c2ccc(F)cc2)c2ccc(F)cc2)CC1` (stereo not given) was “inactive”; that for `CCCCCCC(=O)OC1CC(C)(C)NC(C)(C)C1` was “inactive”.
`CC(=O)NCCc1c[nH]c2ccc(O)cc12`: the result was inactive.
For `COC(=O)[C@H](NC(=O)c1cc(-c2ccccc2)nc2ccccc12)c1ccccc1` the value was “inactive”; for `Oc1cc(O)c2c(c1)O[C@H](c1ccc(O)c(O)c1)[C@@H](O)C2`, “inactive”.
The value for `O=C(O)c1cc2cc(F)ccc2[nH]1` was “inactive”; that for `NC1CCN(O)C1=O` (stereo not given) was “inactive”; that for `C=C(C)C1CC=C(C(=O)O)CC1` (stereo not given) was “inactive”.
In the case of `Cn1cc(C(F)(F)F)nc1-c1ccc(OCC(O)CNCCOc2ccc(O)c(C(N)=O)c2)cc1` (stereo not given), the call was inactive.
For `COc1ccc(CCn2nnnc2C2(c3ccc(C)cc3)CC2)cc1`, the compound was classed as inactive.
As to `CC(C)[C@H](NC(=O)OCc1ccccc1)C(=O)N[C@H](C=O)Cc1ccccc1` (Cbz-Val-Phe-aldehyde), the call was inactive.
Take `O=c1ccc2c(OCCCCc3ccccc3)c3ccoc3cc2o1`: the result was inactive.
For `OCC1NCC(O)C(O)C1O` (stereo not given) the value was “inactive”.
The value for `N[C@@H](CCCC(=O)O)C(=O)O` was “inactive”.
The value for `NC(N)=NC(N)=Nc1ccccc1` was “inactive”.
For `CC1=C(/C=C/C(C)=C/C=C/C(C)=C\C(=O)O)C(C)(C)CCC1`, the compound was classed as inactive.
